Measured values as given in ChEMBL document CHEMBL4513146, “CO-ADD screening of Karazin Kharkiv National University (Ukraine) compounds”.
Results with a measured potency or affinity are listed apart.

Experiments:
[1] = tested on: Klebsiella pneumoniae; details: Concentration 32 ug.mL-1;; ASSAY_TEST Inhibition of Bacterial Growth; detection method Absorption (OD600); MEDIA CAMHB; plate type 384well; NBS; CORNING #3640; time 18 hr
[2] = tested on: Candida albicans; details: Concentration 32 ug.mL-1; ASSAY_TEST Inhibition of Fungal Growth; detection method Absorption (OD530)
[3] = tested on: Cryptococcus neoformans; details: Concentration 32 ug.mL-1; ASSAY_TEST Inhibition of Fungal Growth; detection method Resazurin; Absorption (OD600-OD570); plate type 384well; NBS; CORNING #3640

Structure (SMILES): Cc1ccc(NC(=O)Cn2nc3c(Sc4cccc(F)c4)nccn3c2=O)cc1F
- Inhibition [1]: 11.17%
- Inhibition [2]: 0.17%
- Inhibition [3]: -11.09%

Structure (SMILES): CCCn1c(=O)c2sccc2n2c(CCC(=O)NC(C)C34CC5CC(CC(C5)C3)C4)nnc12 (stereo unspecified)
- Inhibition [1]: 1.34%
- Inhibition [2]: 7.2%
- Inhibition [3]: -25.73%

Structure (SMILES): COc1ccc(CN(c2ccc(F)c(F)c2)S(=O)(=O)c2ccc3nncn3c2)cc1
- Inhibition [1]: 12.63%
- Inhibition [2]: 0.74%
- Inhibition [3]: -4.76%

Structure (SMILES): Cc1ccc(-c2cc3c4nn(CC(=O)Nc5ccccc5Br)c(=O)n4ccn3n2)cc1C
- Inhibition [1]: 18.24%
- Inhibition [2]: -0.22%
- Inhibition [3]: -11.06%

Structure (SMILES): CC(C)c1nnc2c(SCC(=O)Nc3ccc(F)cc3F)nc3ccccc3n12
- Inhibition [1]: 13.12%
- Inhibition [2]: -0.24%
- Inhibition [3]: -26.87%

Structure (SMILES): CCC(Sc1nnc2c(=O)n(-c3ccc(C)c(C)c3)ccn12)C(=O)Nc1ccccc1C (stereo unspecified)
- Inhibition [1]: 15.08%
- Inhibition [2]: 1%
- Inhibition [3]: -9.85%

Structure (SMILES): CC(C)c1nnc2c(=O)n(CC(=O)Nc3cccc(F)c3)c3ccccc3n12
- Inhibition [1]: 24.07%
- Inhibition [2]: 3.13%
- Inhibition [3]: -19.58%

Structure (SMILES): Cc1ccc(-c2ccc3nn(CC(=O)Nc4ccc(Br)cc4)c(=O)n3n2)cc1C
- Inhibition [1]: 12.28%
- Inhibition [2]: 10.19%
- Inhibition [3]: -18.48%

Structure (SMILES): CCc1ccccc1Sc1nccn2c(=O)n(CC(=O)Nc3ccc(C)cc3C)nc12
- Inhibition [1]: 5.62%
- Inhibition [2]: 1.23%
- Inhibition [3]: -14.18%

Structure (SMILES): Cc1ccc(-n2ccn3c(=O)n(Cc4c(F)cccc4Cl)nc3c2=O)cc1C
- Inhibition [1]: 16.81%
- Inhibition [2]: 1.02%
- Inhibition [3]: -16.44%

Structure (SMILES): O=C(Cn1nc2c(SCc3ccccc3)nccn2c1=O)NC1CCCC1
- Inhibition [1]: 3.94%
- Inhibition [2]: 1.33%
- Inhibition [3]: -3.97%

Structure (SMILES): O=C(Cn1nc2c(Sc3cccc(F)c3)nccn2c1=O)Nc1cccc(Br)c1
- Inhibition [1]: 7.1%
- Inhibition [2]: -0.26%
- Inhibition [3]: -2.48%

Structure (SMILES): CCc1ccccc1NC(=O)Cn1c(=O)c2nnc(C(C)C)n2c2ccccc21
- Inhibition [1]: -2.33%
- Inhibition [2]: 1.4%
- Inhibition [3]: -16.86%

Structure (SMILES): Cc1nnc2ccc(S(=O)(=O)N(Cc3cccc(F)c3)c3ccc(F)c(F)c3)cn12
- Inhibition [1]: 2.49%
- Inhibition [2]: 1.97%
- Inhibition [3]: -11.8%

Structure (SMILES): Cc1c(Cl)cccc1-n1ccn2c(=O)n(Cc3cccc(Cl)c3)nc2c1=O
- Inhibition [1]: 5.86%
- Inhibition [2]: 2.56%
- Inhibition [3]: -15.28%

Structure (SMILES): CC(C)(C)NC(=O)Cn1nc2n(Cc3ccco3)c(=O)c3sccc3n2c1=O
- Inhibition [1]: 9.07%
- Inhibition [2]: 1.61%
- Inhibition [3]: -14.16%

Structure (SMILES): CC(C)NC(=O)CSc1nnc2c(=O)n(-c3ccccc3)ccn12
- Inhibition [1]: 11.98%
- Inhibition [2]: 2.07%
- Inhibition [3]: -5.87%

Structure (SMILES): CC(C)c1nnc2c(SCC(=O)Nc3ccccc3C(F)(F)F)nc3ccccc3n12
- Inhibition [1]: 13.6%
- Inhibition [2]: 0.36%
- Inhibition [3]: -15.63%

Structure (SMILES): O=S(=O)(c1ccc2nncn2c1)N(Cc1cc(F)cc(F)c1)c1cccc(F)c1
- Inhibition [1]: 11.98%
- Inhibition [2]: 2.7%
- Inhibition [3]: -8.32%

Structure (SMILES): CC(C)Cn1c(=O)c2sccc2n2c(=O)n(CC(=O)NC(C)C)nc12
- Inhibition [1]: 6.06%
- Inhibition [2]: 1.49%
- Inhibition [3]: -7.6%

Structure (SMILES): Cc1ccc(CN(c2ccc3c(c2)OCO3)S(=O)(=O)c2ccc3nnc(C)n3c2)cc1
- Inhibition [1]: 2.15%
- Inhibition [2]: 2.45%
- Inhibition [3]: -2.21%

Structure (SMILES): COc1ccc(CNC(=O)CCc2nnc3c(N4CCCCC4)nc4ccccc4n23)cc1OC
- Inhibition [1]: 15.18%
- Inhibition [2]: 6.91%
- Inhibition [3]: -22.66%
